Results: the supplement of paper PMC8007513
Structures can show the parent of a compound that is named as a salt. ± gives the standard error. The campaign covered roughly 1,300 compounds. About 130 (10%) showed an effect of 50% or more. The sample holds strong results, similar compounds and a random draw of the others, so the mix is not that of the screen.

Tested on: Trichoderma virens ATCC 9645
Test: growth yield (OD600) with compound + IPBC relative to untreated control; higher = less growth inhibition
Details: compound concentration: 100 uM, IPBC concentration: 200 ng/ml
In short: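 Library compounds (100 μM final), with or without a co-applied biocide (200 ng ml^−1), were added to 100 μl aliquots of Trichoderma virens ATCC 9645 spores at 15,000 spores ml^−1 in potato dextrose broth. Cultures were grown at 30 °C in 96-well plates, and OD600 was measured at 40 h and 72 h. Each growth value is a mean of duplicate screens, expressed relative to the control with neither agent.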

SMILES | growth yield (40 h) | growth yield (72 h)
COC(=O)Nc1nc2cc(C(=O)c3ccc(F)cc3)ccc2[nH]1 [Flubendazol] + CCCCNC(=O)OCC#CI [3-iodo-2-propynyl butylcarbamate (IPBC)] | 86.4 ± 5.4% | 91.1 ± 4.9%
CN(C)[C@@H]1C(O)=C(C(N)=O)C(=O)[C@@]2(O)C(O)=C3C(=O)c4c(O)cccc4[C@@](C)(O)[C@H]3C[C@@H]12 [Tetracycline hydrochloride] + CCCCNC(=O)OCC#CI [3-iodo-2-propynyl butylcarbamate (IPBC)] | 99.3 ± 11% | 96.9 ± 6.3%
O=C1c2cccc(O)c2C(=O)c2c(O)cccc21 [1,8-Dihydroxyanthraquinone] + CCCCNC(=O)OCC#CI [3-iodo-2-propynyl butylcarbamate (IPBC)] | 55.12 ± 0.16% | 77.2 ± 1.9%
Cc1ccccc1C(=O)Nc1ccc(C(=O)N2CCCC(O)c3cc(Cl)ccc32)c(C)c1 (centres undefined) [Tolvaptan] + CCCCNC(=O)OCC#CI [3-iodo-2-propynyl butylcarbamate (IPBC)] | 107 ± 2.5% | 107.1 ± 0.94%
CCN(CC)CCOC(=O)C(Cc1cccc2ccccc12)CC1CCCO1 (centres undefined) [Nafronyl oxalate] + CCCCNC(=O)OCC#CI [3-iodo-2-propynyl butylcarbamate (IPBC)] | 71.5 ± 1.3% | 87.36 ± 0.1%
CCc1cccc(CC)c1NC(=O)CN(CC(=O)O)CC(=O)O [Etifenin] + CCCCNC(=O)OCC#CI [3-iodo-2-propynyl butylcarbamate (IPBC)] | 87.7 ± 4.1% | 94.4 ± 2.3%
CC1=C(/C=C/C(C)=C/C=C/C(C)=C\C(=O)O)C(C)(C)CCC1 [Isotretinoin] + CCCCNC(=O)OCC#CI [3-iodo-2-propynyl butylcarbamate (IPBC)] | 83.5% | 105 ± 16%
CCCCOc1ccc(C(=O)CCN2CCCCC2)cc1 [Dyclonine hydrochloride] + CCCCNC(=O)OCC#CI [3-iodo-2-propynyl butylcarbamate (IPBC)] | 75.4 ± 1.1% | 90.8 ± 1.5%
CNCCC=C1c2ccccc2CCc2ccccc21 [Nortriptyline hydrochloride] + CCCCNC(=O)OCC#CI [3-iodo-2-propynyl butylcarbamate (IPBC)] | 70.5 ± 2.2% | 94.28 ± 0.73%
CCOc1ccccc1OC(c1ccccc1)C1CNCCO1 (centres undefined) [Reboxetine mesylate] + CCCCNC(=O)OCC#CI [3-iodo-2-propynyl butylcarbamate (IPBC)] | 82.92 ± 0.32% | 90.61 ± 0.63%
CCCSc1ccc2[nH]c(NC(=O)OC)nc2c1 [Albendazole] + CCCCNC(=O)OCC#CI [3-iodo-2-propynyl butylcarbamate (IPBC)] | 87.7 ± 8.9% | 99.7 ± 2.8%
CCCNC(C)(C)COC(=O)c1ccccc1 [Meprylcaine hydrochloride] + CCCCNC(=O)OCC#CI [3-iodo-2-propynyl butylcarbamate (IPBC)] | 87.7 ± 7.6% | 91.8 ± 5.1%
Nc1nc(O)c2ncn(CCC(CO)CO)c2n1 [Penciclovir] + CCCCNC(=O)OCC#CI [3-iodo-2-propynyl butylcarbamate (IPBC)] | 82.76 ± 0.48% | 95.6 ± 1.3%
O=C1c2c(O)ccc(O)c2C(=O)c2c(NCCNCCO)ccc(NCCNCCO)c21 [Mitoxantrone dihydrochloride] + CCCCNC(=O)OCC#CI [3-iodo-2-propynyl butylcarbamate (IPBC)] | 1.27 ± 1.3% | 0%
CCCCc1ccc2[nH]c(NC(=O)OC)nc2c1 [Parbendazole] + CCCCNC(=O)OCC#CI [3-iodo-2-propynyl butylcarbamate (IPBC)] | 27 ± 4.1% | 80.2 ± 2.2%
Cc1ncc(CO)c(CO)c1O [Pyridoxine hydrochloride] + CCCCNC(=O)OCC#CI [3-iodo-2-propynyl butylcarbamate (IPBC)] | 79.58 ± 0.79% | 85.7 ± 2.2%
C[N+]1(C)CCC(OC(=O)C(O)(c2ccccc2)C2CCCC2)C1 (centres undefined) [Glycopyrrolate] + CCCCNC(=O)OCC#CI [3-iodo-2-propynyl butylcarbamate (IPBC)] | 101 ± 14% | 98.7 ± 8.1%
COC(=O)Nc1nc2cc(C(=O)c3ccccc3)ccc2[nH]1 [Mebendazole] + CCCCNC(=O)OCC#CI [3-iodo-2-propynyl butylcarbamate (IPBC)] | 68 ± 1.9% | 89.36 ± 0.63%
CCC[C@H](N[C@@H](C)C(=O)N1[C@H](C(=O)O)C[C@@H]2CCCC[C@@H]21)C(=O)OCC [Perindopril] + CCCCNC(=O)OCC#CI [3-iodo-2-propynyl butylcarbamate (IPBC)] | 98.8 ± 5.1% | 97.5 ± 3.1%

SMILES | growth yield (40 h) | growth yield (72 h)
NC[C@H]1CC[C@H](C(=O)O)CC1 [Tranexamic acid] + CCCCNC(=O)OCC#CI [3-iodo-2-propynyl butylcarbamate (IPBC)] | 100 ± 3.8% | 104 ± 1.1%
CCCCOc1ccc(CC(=O)NO)cc1 [Bufexamac] + CCCCNC(=O)OCC#CI [3-iodo-2-propynyl butylcarbamate (IPBC)] | 99.59 ± 0.16% | 95.438 ± 1e-14%
O=C1c2c(O)cccc2Cc2cccc(O)c21 [Anthralin] + CCCCNC(=O)OCC#CI [3-iodo-2-propynyl butylcarbamate (IPBC)] | 71.8 ± 3.8% | 82.4 ± 1.3%
CN1CCCC(CC2c3ccccc3Sc3ccccc32)C1 (centres undefined) [Metixene hydrochloride] + CCCCNC(=O)OCC#CI [3-iodo-2-propynyl butylcarbamate (IPBC)] | 48.9 ± 2.2% | 85.3 ± 2%
C=C(NC(=O)C(=C)NC(=O)c1csc(C2=N[C@@H]3c4csc(n4)[C@H]4NC(=O)c5csc(n5)[C@H]([C@](C)(O)[C@@H](C)O)NC(=O)[C@H]5CSC(=N5)/C(=C/C)NC(=O)[C@H]([C@@H](C)O)NC(=O)c5csc(n5)[C@]3(CC2)NC(=O)[C@H](C)NC(=O)C(=C)NC(=O)[C@H](C)NC(=O)[C@H]([C@@H](C)CC)N[C@@H]2C=Cc3c([C@H](C)O)cc(nc3[C@H]2O)C(=O)O[C@@H]4C)n1)C(N)=O [Thiostrepton] + CCCCNC(=O)OCC#CI [3-iodo-2-propynyl butylcarbamate (IPBC)] | 101 ± 2.5% | 100 ± 1.6%
O=P(O)(O)C(O)(Cc1cccnc1)P(=O)(O)O [Risedronic acid monohydrate] + CCCCNC(=O)OCC#CI [3-iodo-2-propynyl butylcarbamate (IPBC)] | 88.8 ± 2.7% | 91.66 ± 0.42%
CN(C)[C@@H]1C(O)=C(C(N)=O)C(=O)[C@@]2(O)C(O)=C3C(=O)c4c(O)ccc(Cl)c4[C@@H](O)[C@H]3C[C@@H]12 [Demeclocycline hydrochloride] + CCCCNC(=O)OCC#CI [3-iodo-2-propynyl butylcarbamate (IPBC)] | 68.8 ± 2.4% | 76.1 ± 1.1%
CCC1(c2ccccc2)NC(=O)N(C)C1=O (centres undefined) [Mephenytoin] + CCCCNC(=O)OCC#CI [3-iodo-2-propynyl butylcarbamate (IPBC)] | 88.5 ± 2.4% | 100 ± 9.9%
CCCOc1ccc2[nH]c(NC(=O)OC)nc2c1 [Oxibendazol] + CCCCNC(=O)OCC#CI [3-iodo-2-propynyl butylcarbamate (IPBC)] | 44.6 ± 2.1% | 85 ± 4.8%
COc1ccc(C[C@@H]2c3cc(OC)c(OC)cc3CC[N@+]2(C)CCC(=O)OCCCCCOC(=O)CC[N@@+]2(C)CCc3cc(OC)c(OC)cc3[C@H]2Cc2ccc(OC)c(OC)c2)cc1OC [Cisatracurium besylate] + CCCCNC(=O)OCC#CI [3-iodo-2-propynyl butylcarbamate (IPBC)] | 78.3 ± 2.1% | 85.9 ± 4.1%
COC(=O)Nc1nc2cc([S+]([O-])c3ccccc3)ccc2[nH]1 (centres undefined) [Oxfendazol] + CCCCNC(=O)OCC#CI [3-iodo-2-propynyl butylcarbamate (IPBC)] | 93.4 ± 6.3% | 98.2 ± 4.2%
CO[C@H]1/C=C/O[C@@]2(C)Oc3c(C)c(O)c4c(O)c(c(/C=N/N5CCN(C6CCCC6)CC5)c(O)c4c3C2=O)NC(=O)/C(C)=C\C=C\[C@H](C)[C@H](O)[C@@H](C)[C@@H](O)[C@@H](C)[C@H](OC(C)=O)[C@@H]1C [Rifapentine] + CCCCNC(=O)OCC#CI [3-iodo-2-propynyl butylcarbamate (IPBC)] | 90.2 ± 0.95% | 94.5 ± 2.6%
CC(C)CC(N(C)C)C1(c2ccc(Cl)cc2)CCC1 (centres undefined) [Sibutramine hydrochloride] + CCCCNC(=O)OCC#CI [3-iodo-2-propynyl butylcarbamate (IPBC)] | 76.7 ± 0.79% | 90.82 ± 0.42%
N=C(N)c1ccc(OCCCCCOc2ccc(C(=N)N)cc2)cc1 [Pentamidine isethionate] + CCCCNC(=O)OCC#CI [3-iodo-2-propynyl butylcarbamate (IPBC)] | 2.7 ± 0.48% | 2.1 ± 0.42%
COCCCOc1cc(C[C@@H](C[C@H](N)[C@@H](O)C[C@H](C(=O)NCC(C)(C)C(N)=O)C(C)C)C(C)C)ccc1OC [Aliskiren hemifumarate] + CCCCNC(=O)OCC#CI [3-iodo-2-propynyl butylcarbamate (IPBC)] | 93.4 ± 5.1% | 99.1 ± 1.1%
CC(N)C(O)c1ccccc1 (centres undefined) [Phenylpropanolamine hydrochloride] + CCCCNC(=O)OCC#CI [3-iodo-2-propynyl butylcarbamate (IPBC)] | 97.1 ± 7.5% | 101 ± 3.5%
O=C(O)CN(CCN(CC(=O)O)CC(=O)O)CCN(CC(=O)O)CC(=O)O [Pentetic acid] + CCCCNC(=O)OCC#CI [3-iodo-2-propynyl butylcarbamate (IPBC)] | 18.7 ± 1.6% | 88.41 ± 0.73%
N#Cc1cc(NC(=O)C(=O)O)c(Cl)c(NC(=O)C(=O)O)c1 [Lodoxamide] + CCCCNC(=O)OCC#CI [3-iodo-2-propynyl butylcarbamate (IPBC)] | 114 ± 10% | 109 ± 12%
